For some assays here: Potency and affinity values are given separately.
What was measured:
Set-up in all cases: scale not given: direction of the effect not stated beside the values
[1] = target: Protein translocase subunit SecA (Escherichia coli (strain K12)) (UniProt P10408); assay: Assay to Identify E. coli SecA ATPase Inhibitors; format: functional; settings: 30 µM
[2] = target: T1, Ubiquitin-activating enzyme e1, putative (Leishmania donovani (strain BPK282A1)) (UniProt E9BSI1); assay: Leishmania donovani Ubiquitin Activating Enzyme (LdE1); format: functional; settings: 30 µM
T1 sequence (whole entry): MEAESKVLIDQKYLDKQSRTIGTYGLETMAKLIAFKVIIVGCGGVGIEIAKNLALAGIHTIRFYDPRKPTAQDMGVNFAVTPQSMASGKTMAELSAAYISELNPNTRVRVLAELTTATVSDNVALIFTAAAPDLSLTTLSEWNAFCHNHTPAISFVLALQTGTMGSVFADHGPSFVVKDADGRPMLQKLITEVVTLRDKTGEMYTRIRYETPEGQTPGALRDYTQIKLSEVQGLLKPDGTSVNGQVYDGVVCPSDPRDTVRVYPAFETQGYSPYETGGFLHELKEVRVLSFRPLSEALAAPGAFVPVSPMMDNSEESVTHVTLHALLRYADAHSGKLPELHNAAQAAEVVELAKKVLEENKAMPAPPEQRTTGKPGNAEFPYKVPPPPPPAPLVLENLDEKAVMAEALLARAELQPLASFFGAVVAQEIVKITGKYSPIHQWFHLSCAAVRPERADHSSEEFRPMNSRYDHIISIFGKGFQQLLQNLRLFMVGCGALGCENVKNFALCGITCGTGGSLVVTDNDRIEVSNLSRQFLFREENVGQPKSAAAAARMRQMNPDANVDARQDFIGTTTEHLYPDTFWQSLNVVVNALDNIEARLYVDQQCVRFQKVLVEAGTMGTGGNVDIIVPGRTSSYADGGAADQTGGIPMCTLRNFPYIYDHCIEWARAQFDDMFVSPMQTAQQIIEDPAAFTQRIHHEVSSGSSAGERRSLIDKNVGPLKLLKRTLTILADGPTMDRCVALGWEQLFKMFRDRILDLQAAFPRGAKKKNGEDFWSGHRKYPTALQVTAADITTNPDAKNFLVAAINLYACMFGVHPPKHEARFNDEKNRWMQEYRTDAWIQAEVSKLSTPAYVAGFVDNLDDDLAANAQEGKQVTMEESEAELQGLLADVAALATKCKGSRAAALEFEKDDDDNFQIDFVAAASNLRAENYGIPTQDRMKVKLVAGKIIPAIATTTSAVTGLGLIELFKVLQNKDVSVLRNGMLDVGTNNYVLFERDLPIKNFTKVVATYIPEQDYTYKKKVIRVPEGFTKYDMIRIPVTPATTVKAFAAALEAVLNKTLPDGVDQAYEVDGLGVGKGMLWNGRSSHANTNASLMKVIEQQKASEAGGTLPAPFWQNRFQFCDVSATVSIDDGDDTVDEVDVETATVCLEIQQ

[3] = target: AMP-activated protein kinase, AMPK (Homo sapiens) (UniProt P54646+O43741+P54619+Q9UGJ0+Q9Y478+Q13131+Q9UGI9); assay: AMP-dependent Kinase enzyme assay. An in vitro enzyme assay that detects ADP turnover that is directly proportional to AMPK activity. This uses naive AMPK that is activated during the assay with MK-8722; format: functional; settings: 30 µM
[4] = target: Sialic acid-binding Ig-like lectin 9 (Homo sapiens) (UniProt Q9Y336); assay: Hs-Siglec9 ALPHAscreen SOP 20170721; settings: 10 µM
Sequence of Sialic acid-binding Ig-like lectin 9 (Homo sapiens) (Q9Y336 whole entry): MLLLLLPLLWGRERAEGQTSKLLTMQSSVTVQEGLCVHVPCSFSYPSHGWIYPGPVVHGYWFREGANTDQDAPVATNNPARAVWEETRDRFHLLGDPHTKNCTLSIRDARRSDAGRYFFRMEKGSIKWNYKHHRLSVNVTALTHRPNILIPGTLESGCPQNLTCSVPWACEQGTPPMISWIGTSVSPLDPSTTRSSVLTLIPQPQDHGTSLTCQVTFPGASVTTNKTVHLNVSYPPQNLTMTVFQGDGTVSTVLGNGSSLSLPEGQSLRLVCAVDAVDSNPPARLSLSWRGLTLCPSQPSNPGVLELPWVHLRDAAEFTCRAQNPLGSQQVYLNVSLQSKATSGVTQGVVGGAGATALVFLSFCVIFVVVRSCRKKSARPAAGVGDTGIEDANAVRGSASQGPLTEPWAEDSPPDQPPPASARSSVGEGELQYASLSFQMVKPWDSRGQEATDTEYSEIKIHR

Trypanosoma cruzi = assay: Trypanosoma cruzi phosphomannomutase and mannose-1-phosphate guanylyltransferase assay; format: functional; settings: 10 µM
[5] = target: T2, Arginase-2, mitochondrial (Homo sapiens) (UniProt P78540); assay: in vitro enzyme assay to detect the production of urea directly proportional to the activity of Arginase II; format: functional; settings: 33.3 µM; further: in the data most compounds retested in dose-response had high values
T2 sequence (whole entry): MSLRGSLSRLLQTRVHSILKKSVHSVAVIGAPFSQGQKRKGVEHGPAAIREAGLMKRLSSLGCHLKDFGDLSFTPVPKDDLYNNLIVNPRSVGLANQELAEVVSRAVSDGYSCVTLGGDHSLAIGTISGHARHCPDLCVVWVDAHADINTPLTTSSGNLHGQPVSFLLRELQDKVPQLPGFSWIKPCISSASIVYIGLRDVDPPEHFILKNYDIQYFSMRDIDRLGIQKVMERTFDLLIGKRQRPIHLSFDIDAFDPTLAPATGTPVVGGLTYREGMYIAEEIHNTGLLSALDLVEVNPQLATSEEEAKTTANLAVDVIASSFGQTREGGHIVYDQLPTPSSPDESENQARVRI

[6] = target: T3, Proteasome subunit beta (Trypanosoma cruzi) (UniProt O96673); assay: Trypanosoma cruzi proteasome chymotrypsin-like activity (TcProtChymo) assay.; further: in the data most compounds retested in dose-response had high values; format: functional; settings: 9.37 µM
T3 sequence (whole entry): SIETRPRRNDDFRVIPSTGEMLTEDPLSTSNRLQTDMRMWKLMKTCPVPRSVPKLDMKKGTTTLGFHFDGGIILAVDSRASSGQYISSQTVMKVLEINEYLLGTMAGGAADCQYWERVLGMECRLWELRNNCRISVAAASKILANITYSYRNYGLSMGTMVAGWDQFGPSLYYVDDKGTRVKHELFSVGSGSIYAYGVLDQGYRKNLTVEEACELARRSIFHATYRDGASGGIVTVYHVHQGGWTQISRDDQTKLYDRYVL

Homo sapiens = organism: Homo sapiens; assay: To identify inhibition of the IFN signalling (Jak-Stat) pathway via expression of an eGFP reporter gene under the control of an IFN-stimulated response element (ISRE) containing MxA promoter.; format: functional; settings: 30 µM
[7] = target: T4, Tyrosyl-tRNA synthetase, putative (Trypanosoma cruzi (strain CL Brener)) (UniProt Q4DSP6); assay: Trypanosoma cruzi tyrosyl tRNA synthetase (TcYRS) _High Tyrosine SOP; format: functional; settings: 30 µM; further: in the data most compounds retested in dose-response had high values
T4 sequence (whole entry): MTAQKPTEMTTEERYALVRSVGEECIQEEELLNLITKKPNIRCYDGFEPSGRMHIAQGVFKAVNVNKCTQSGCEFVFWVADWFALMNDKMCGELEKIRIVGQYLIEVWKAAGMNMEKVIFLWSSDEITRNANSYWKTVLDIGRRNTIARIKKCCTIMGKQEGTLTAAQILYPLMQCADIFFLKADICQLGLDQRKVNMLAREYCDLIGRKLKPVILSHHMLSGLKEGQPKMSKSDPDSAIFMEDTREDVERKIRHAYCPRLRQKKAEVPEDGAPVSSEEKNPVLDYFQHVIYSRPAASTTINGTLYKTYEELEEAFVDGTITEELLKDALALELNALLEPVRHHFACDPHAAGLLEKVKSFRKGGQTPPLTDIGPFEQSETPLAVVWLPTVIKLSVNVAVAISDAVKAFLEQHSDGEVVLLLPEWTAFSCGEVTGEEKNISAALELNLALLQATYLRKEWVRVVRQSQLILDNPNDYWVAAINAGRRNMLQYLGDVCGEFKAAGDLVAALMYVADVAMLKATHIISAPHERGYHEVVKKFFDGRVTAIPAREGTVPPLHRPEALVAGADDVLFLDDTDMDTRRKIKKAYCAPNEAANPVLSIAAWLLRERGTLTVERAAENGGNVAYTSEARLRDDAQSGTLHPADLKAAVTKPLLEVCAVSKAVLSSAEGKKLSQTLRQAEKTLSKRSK

[8] = target: T4, Tyrosyl-tRNA synthetase, putative (Trypanosoma cruzi (strain CL Brener)); assay: Trypanosoma cruzi tyrosyl tRNA synthetase (TcYRS) SOP; format: functional; settings: 30 µM
[9] = target: Chromo domain-containing protein 1 (Saccharomyces cerevisiae (strain ATCC 204508 / S288c) (Baker's yeast)) (UniProt P32657); assay: ScCHD-1 Enzyme Inhibition Assay; format: functional; settings: 30 µM; further: in the data most compounds retested in dose-response had high values
Sequence of Chromo domain-containing protein 1 (Saccharomyces cerevisiae (strain ATCC 204508 / S288c) (Baker's yeast)) (P32657 whole entry, the tested form may be a part): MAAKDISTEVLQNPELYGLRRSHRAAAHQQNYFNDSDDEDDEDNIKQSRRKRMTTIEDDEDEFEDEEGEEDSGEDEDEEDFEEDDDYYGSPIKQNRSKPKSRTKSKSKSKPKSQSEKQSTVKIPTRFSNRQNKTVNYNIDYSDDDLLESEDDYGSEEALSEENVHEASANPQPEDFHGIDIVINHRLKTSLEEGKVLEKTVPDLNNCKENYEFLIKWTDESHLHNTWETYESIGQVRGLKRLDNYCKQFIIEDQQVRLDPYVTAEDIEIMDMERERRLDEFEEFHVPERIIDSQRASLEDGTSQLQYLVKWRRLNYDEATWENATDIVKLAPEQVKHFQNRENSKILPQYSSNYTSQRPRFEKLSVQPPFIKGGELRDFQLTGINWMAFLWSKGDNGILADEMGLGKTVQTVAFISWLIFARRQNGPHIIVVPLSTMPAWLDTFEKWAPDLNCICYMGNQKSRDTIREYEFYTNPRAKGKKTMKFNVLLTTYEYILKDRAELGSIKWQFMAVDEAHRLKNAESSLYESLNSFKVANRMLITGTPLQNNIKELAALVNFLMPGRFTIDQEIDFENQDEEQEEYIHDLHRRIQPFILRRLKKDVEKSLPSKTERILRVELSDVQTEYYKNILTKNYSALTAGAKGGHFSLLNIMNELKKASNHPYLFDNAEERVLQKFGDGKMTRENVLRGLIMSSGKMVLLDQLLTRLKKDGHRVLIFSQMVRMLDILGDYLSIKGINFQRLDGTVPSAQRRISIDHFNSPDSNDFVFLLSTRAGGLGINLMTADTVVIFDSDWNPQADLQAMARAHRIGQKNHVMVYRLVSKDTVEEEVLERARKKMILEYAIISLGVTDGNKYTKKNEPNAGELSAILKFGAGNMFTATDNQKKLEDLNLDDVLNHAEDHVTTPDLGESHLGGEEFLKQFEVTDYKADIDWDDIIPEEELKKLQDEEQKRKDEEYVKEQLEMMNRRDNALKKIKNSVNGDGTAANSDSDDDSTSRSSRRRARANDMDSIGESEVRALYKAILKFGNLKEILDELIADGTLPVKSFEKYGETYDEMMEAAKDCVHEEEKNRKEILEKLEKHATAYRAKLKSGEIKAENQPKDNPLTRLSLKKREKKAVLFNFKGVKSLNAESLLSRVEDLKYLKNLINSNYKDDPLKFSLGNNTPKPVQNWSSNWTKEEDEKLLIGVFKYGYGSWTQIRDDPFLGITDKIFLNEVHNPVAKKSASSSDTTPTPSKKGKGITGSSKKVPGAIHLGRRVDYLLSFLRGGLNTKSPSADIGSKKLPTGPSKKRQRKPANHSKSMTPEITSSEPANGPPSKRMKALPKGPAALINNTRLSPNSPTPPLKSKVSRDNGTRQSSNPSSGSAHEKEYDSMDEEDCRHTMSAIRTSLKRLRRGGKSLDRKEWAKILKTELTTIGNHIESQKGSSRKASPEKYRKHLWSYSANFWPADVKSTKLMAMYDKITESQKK

Sequence of Protein translocase subunit SecA (Escherichia coli (strain K12)) (P10408 whole entry): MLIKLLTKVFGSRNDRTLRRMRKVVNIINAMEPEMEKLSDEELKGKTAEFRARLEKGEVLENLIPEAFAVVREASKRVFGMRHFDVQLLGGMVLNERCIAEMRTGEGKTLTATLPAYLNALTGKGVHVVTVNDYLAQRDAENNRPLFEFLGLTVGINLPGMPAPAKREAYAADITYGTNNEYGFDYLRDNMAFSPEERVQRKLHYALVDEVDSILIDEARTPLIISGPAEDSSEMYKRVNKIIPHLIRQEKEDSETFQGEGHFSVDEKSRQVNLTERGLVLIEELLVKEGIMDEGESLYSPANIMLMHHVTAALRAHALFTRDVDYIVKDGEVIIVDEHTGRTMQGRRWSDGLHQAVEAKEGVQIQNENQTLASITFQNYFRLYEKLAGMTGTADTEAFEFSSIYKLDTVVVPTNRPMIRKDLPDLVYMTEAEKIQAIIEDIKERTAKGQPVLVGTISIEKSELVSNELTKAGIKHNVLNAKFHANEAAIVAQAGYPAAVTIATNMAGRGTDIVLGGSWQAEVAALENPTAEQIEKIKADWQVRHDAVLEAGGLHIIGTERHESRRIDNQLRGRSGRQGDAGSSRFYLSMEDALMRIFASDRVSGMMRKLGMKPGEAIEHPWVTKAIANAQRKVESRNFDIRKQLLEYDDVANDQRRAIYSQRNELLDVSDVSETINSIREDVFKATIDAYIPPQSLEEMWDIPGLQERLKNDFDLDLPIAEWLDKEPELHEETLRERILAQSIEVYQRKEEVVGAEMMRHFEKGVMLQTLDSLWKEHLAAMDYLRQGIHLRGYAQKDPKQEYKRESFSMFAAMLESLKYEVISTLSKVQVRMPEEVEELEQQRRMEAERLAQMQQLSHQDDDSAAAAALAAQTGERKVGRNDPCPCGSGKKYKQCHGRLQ

Row | SMILES | Percent Effect [1] [%] | Percent Effect [2] [%] | Percent Effect [3] [%] | Percent Effect [4] [%] | Percent Effect (Trypanosoma cruzi) [%] | Percent Effect [5] [%] | Percent Effect [6] [%] | Percent Effect (Homo sapiens) [%] | Percent Effect [7] [%] | Percent Effect [8] [%] | Percent Effect [9] [%]
1 | CCCNC(=O)c1cnc(N(C)C)nc1COC | -3.99 | 9.33 | 7.82 | 8.88 | 2.75 | -2.99 | 8.69 | 13.2 | 1.06 | 10.3 | -3.99
2 | CCOCC1CN(C(=O)CS(C)(=O)=O)Cc2cnn(C)c21 (configuration not stated) | -1.67 | 2.67 | -16.6 | 8.66 | -3.28 | -11.3 | 4.27 | 1.39 | 2.08 | 2.5 | -6.62
3 | COCC(O)CNC(=O)c1coc(COc2ccc3sc(C)nc3c2)n1 (configuration not stated) | -0.0441 | 5.48 | 3.03 | 0.244 | -7.25 | 5.46 | 14.7 | 44.1 | 5.38 | 15 | -1.23
4 | Cn1cc(CCNC(=O)CCc2ccc3c(c2)OCO3)cn1 | -0.341 | 16.2 | 0.891 | 13.4 | -9.75 | 3.88 | 13.3 | 8.13 | 1.98 | 13.4 | -6.68
5 | COc1c(C(=O)NCc2cccnc2)nnn1Cc1ccc(C)cc1 | -1.69 | 1.33 | 1.61 | 3.68 | -4.13 | 1.23 | 4.25 | 5.48 | 1.06 | 2.56 | 0.167
6 | NC(=O)COc1cccc(C(=O)N2CCCC(n3cccn3)C2)c1 (configuration not stated) | -3.05 | 13.5 | -1.18 | 4.63 | 8.45 | 1.29 | 16 | 4.13 | 4.95 | 28.1 | -6.2
7 | CCC(C)(C)NC(=O)C1CC(=O)N(CC2CC2)C1 (configuration not stated) | -2.71 | 13.5 | 9.25 | -3.89 | -7.15 | 3.14 | 11.3 | 17.7 | 2.97 | -18.3 | -7.51
8 | CC(C)N(C)C(=O)C1=NOC2(CCN(C(=O)c3ccc(Cl)cc3)C2)C1 (configuration not stated) | -0.137 | 5.48 | 1.89 | 5.19 | -7.54 | -1.6 | 17.6 | 27.1 | 8.33 | 8.64 | -3.93
9 | CCCN(Cc1ccccc1)Cn1nc(C)c2c(C)onc2c1=O | -7 | 10.8 | -10.2 | 25.6 | 4.62 | -4.81 | 1.98 | 8.04 | 5.42 | 18.5 | -13.4
10 | COc1cc(C)sc1C(=O)N1CCC(Nc2cccnc2)CC1 | -6.41 | -121 | 0.841 | 37.6 | 3.17 | 3.19 | 3 | 5.06 | 8.33 | 11.1 | 0.713
11 | CN(Cc1cccc(F)c1)S(=O)(=O)N1CCOCC1 | -1.93 | 7.89 | 1.93 | -0.448 | -0.876 | -1.18 | 24.4 | 9.7 | 2.13 | 13 | -6.29
12 | Cc1ncccc1Oc1nccnc1C1CCN(C(C)C)CC1 | -6.52 | 6.76 | 1.33 | 5.77 | 0.593 | -2.09 | 2.65 | -0.668 | -31.2 | 9.09 | -19.2
13 | CCC(C)[C@H](NC(=O)c1cc(Br)ccc1-n1cnnn1)C(=O)OC (some centres not stated) | -3 | -1.33 | -6.14 | -6.61 | -2.36 | -11.1 | 2.03 | -0.401 | -19.1 | -17.9 | 0.0287
14 | Cc1ccc(NC(=O)NCCCc2n[nH]c(N)c2C#N)cc1 | -1.33 | 15.2 | 3.73 | -1.97 | -3.12 | 1.9 | 13.5 | 13.3 | 5.42 | 11.4 | -3.94
15 | O=C(Cc1ccc2c(c1)CCCC2)NCCc1ccccn1 | -2.72 | -7.89 | -4.68 | -1.25 | 0.0934 | 1.44 | 16.2 | 12.1 | 7.39 | 23.5 | -7.01
16 | CS(=O)(=O)CCN1CCC2(CCCN(C3CCOCC3)C2=O)C1 (configuration not stated) | -4.3 | 2.74 | -4.09 | 8.46 | 2.98 | -2 | 3.85 | 13.4 | 2.08 | 11.1 | -0.555
17 | COCC(=O)N1CCC(c2nc3ccc(-c4ccccc4)cn3n2)CC1 | 1.49 | -153 | 4.81 | 3.2 | -1.19 | 4.79 | 13.4 | 15.6 | 0 | 3.7 | -1.08
18 | O=C(c1ccc(=O)[nH]n1)N1CC(c2nc(Cc3ccccc3)no2)C1 | -2.52 | 8.22 | -1.62 | 7.99 | 3.33 | 20.9 | 14.4 | 0.0834 | 6.45 | 20 | -5.6
19 | COc1ccc(CN2CCCC3(CCN(c4ccsc4)C3=O)C2)cc1 (configuration not stated) | -1.81 | 0 | 5.65 | 2.16 | -5.32 | 3.96 | 6.78 | 21.2 | 2.13 | 3.85 | -0.303
20 | CS(=O)(=O)NC1CCc2c(ccc(=O)n2CC2CC2)C1 (configuration not stated) | -2.67 | 10.7 | 7.1 | 2.38 | -3.54 | 2.56 | 10.7 | -2.08 | 6.38 | 14.1 | 0.517
21 | Cc1nc(CN2CCc3ncnc(-c4ccc(F)cc4)c3CC2)cs1 | -3.21 | 10.8 | 5.22 | -0.105 | -1.66 | 9.87 | 18.4 | -9.45 | 5.41 | 17.9 | -0.896
22 | CC(=O)Nc1ncc(S(=O)(=O)Nc2ccc(F)cc2F)s1 | -1.2 | 9.33 | -2.12 | -4.17 | -6.68 | -5.11 | 19 | 12.9 | 3.17 | 10.3 | -9.04

Reference: ChEMBL document CHEMBL3988442, “University of Dundee, Small-Polar-MMV Screening Library” (2021)
